Test results as given in the supplement of paper PMC11732987, “Enantioselective OTUD7B fragment discovery through chemoproteomics screening and high-throughput optimisation” (Communications Chemistry, 2025).

What was measured:
Assay in all cases: log2 ratio of Biotin-Ahx-Ub-VS probe labelling (fragment/DMSO); higher = less target engagement (more negative = stronger competition), active = hit call of the paper (q ≤ 0.05, log2 ratio ≤ -1)
Conditions in all cases: compound concentration: 200 uM; treatment time: 3 h
USP34 = USP34 (UniProt Q70CQ2)
How it was run: (§1)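 HEK293T lysate, 495 µg per sample in Tris/CHAPS/IGEPAL buffer with protease inhibitors, was treated in triplicate with fragment at 200 µM or vehicle for 3 h and then with Biotin-Ahx-Ub-VS at 0.5 µM final for 1 h. Labelled DUBs were NeutrAvidin-enriched, digested with LysC and trypsin, and run by diaPASEF LC-MS/MS. Spectronaut label-free quantities were global-median-normalised, and values are average log2 fragment/vehicle ratios by unpaired t-test on proteins with ≥2 unique peptides.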

USP36 = molecular target: T1, USP36 (UniProt Q9P275)
T1 sequence (whole entry): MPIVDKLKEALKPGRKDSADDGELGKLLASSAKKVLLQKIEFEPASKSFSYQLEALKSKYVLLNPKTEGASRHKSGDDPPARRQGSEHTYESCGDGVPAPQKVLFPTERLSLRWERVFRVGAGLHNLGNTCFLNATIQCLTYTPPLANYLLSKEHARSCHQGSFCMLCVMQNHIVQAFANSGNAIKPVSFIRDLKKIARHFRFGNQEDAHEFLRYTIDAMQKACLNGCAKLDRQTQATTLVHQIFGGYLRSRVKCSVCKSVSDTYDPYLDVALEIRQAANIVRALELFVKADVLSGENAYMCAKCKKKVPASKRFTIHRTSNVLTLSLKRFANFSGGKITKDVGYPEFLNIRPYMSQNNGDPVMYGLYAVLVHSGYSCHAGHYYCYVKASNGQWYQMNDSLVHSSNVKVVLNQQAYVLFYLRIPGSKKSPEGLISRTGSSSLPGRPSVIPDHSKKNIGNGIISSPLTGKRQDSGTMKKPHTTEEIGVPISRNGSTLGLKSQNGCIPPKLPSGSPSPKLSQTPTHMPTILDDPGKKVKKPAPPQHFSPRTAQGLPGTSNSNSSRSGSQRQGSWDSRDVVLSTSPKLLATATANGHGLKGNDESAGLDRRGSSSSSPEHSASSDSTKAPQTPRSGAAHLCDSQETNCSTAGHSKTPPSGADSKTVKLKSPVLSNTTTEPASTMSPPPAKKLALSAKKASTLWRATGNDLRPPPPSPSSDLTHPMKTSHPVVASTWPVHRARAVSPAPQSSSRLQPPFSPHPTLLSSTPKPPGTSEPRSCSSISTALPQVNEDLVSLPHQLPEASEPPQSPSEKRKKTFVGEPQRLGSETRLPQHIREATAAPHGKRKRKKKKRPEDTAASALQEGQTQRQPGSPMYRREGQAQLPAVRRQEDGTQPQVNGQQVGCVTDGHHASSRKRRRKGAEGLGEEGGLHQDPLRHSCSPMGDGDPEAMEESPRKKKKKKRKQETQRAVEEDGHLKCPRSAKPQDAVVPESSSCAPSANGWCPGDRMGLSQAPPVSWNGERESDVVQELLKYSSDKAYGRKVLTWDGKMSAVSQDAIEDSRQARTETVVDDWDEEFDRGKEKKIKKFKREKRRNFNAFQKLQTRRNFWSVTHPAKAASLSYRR
How it was run: as §1

USP38 = molecular target: T2, USP38 (UniProt Q8NB14)
T2 sequence (whole entry): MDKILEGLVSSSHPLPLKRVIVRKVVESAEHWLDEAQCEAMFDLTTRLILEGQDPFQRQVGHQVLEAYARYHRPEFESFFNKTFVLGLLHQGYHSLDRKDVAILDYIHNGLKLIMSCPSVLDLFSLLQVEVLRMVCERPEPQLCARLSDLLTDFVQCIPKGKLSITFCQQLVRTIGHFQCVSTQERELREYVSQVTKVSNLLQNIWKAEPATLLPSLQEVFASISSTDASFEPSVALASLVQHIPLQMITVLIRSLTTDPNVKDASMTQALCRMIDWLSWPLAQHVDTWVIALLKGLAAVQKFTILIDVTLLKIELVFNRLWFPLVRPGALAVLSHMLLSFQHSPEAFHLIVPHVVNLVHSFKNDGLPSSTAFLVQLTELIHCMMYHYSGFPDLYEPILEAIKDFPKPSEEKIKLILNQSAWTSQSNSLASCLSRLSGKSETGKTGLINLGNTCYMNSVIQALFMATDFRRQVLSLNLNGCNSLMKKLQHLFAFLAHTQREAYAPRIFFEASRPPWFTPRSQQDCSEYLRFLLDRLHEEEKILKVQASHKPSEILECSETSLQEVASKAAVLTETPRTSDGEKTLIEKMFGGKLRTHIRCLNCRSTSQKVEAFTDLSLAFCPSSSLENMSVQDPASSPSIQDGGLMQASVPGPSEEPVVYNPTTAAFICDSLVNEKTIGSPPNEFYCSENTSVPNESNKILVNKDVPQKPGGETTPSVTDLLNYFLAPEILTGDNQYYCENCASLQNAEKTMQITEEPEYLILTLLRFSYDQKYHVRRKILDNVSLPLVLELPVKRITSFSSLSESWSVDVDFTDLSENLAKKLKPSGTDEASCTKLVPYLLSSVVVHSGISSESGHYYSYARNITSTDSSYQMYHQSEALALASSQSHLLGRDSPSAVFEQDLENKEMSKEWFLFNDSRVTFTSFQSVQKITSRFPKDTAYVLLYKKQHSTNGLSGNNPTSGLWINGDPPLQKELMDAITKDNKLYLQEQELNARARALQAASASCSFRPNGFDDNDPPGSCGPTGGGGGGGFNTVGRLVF
How it was run: as §1

USP39 = molecular target: T3, USP39 (UniProt Q53GS9)
T3 sequence (whole entry): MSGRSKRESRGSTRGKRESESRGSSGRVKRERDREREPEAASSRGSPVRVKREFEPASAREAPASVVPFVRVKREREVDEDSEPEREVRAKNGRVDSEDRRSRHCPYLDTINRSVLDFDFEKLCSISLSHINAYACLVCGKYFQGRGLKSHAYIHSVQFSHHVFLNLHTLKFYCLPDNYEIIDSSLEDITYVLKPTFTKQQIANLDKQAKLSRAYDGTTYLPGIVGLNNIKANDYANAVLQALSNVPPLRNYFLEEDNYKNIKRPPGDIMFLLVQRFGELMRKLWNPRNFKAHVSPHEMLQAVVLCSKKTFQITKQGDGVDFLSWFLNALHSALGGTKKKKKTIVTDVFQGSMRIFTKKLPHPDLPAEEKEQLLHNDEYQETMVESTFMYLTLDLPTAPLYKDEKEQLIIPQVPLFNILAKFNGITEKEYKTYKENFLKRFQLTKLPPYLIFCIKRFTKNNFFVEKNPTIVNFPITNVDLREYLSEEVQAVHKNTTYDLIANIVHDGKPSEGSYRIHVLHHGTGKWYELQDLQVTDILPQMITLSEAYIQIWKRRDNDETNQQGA
How it was run: as §1

USP4 = molecular target: T4, USP4 (UniProt Q13107)
T4 sequence (whole entry): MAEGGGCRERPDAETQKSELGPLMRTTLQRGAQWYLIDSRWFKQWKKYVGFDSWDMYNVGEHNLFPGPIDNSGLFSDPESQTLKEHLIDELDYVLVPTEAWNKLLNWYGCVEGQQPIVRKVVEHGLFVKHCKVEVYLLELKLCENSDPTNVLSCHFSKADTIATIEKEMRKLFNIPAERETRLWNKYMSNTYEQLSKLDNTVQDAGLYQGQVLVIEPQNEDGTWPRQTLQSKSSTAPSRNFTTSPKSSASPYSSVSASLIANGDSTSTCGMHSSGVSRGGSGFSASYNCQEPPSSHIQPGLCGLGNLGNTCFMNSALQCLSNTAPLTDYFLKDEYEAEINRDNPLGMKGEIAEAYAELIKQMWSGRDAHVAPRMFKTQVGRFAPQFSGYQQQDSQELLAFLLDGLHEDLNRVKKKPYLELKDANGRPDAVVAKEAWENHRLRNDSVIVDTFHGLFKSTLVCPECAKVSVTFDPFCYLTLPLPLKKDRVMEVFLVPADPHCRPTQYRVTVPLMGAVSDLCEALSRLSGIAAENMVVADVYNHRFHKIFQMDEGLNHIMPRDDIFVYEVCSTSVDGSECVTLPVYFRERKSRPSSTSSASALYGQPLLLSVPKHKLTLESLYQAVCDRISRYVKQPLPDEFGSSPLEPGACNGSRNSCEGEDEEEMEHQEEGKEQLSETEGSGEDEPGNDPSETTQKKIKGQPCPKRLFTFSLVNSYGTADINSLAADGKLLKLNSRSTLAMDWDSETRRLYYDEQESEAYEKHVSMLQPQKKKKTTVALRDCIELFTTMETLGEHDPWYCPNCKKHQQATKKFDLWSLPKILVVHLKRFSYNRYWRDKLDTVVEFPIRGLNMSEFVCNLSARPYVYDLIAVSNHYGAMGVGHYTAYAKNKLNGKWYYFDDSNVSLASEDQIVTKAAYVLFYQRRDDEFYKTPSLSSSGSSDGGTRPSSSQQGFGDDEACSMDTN
How it was run: as §1

Measured: log2 ratio of Biotin-Ahx-Ub-VS probe labelling

Sequence of USP34 (Q70CQ2 whole entry, the tested form may be a part): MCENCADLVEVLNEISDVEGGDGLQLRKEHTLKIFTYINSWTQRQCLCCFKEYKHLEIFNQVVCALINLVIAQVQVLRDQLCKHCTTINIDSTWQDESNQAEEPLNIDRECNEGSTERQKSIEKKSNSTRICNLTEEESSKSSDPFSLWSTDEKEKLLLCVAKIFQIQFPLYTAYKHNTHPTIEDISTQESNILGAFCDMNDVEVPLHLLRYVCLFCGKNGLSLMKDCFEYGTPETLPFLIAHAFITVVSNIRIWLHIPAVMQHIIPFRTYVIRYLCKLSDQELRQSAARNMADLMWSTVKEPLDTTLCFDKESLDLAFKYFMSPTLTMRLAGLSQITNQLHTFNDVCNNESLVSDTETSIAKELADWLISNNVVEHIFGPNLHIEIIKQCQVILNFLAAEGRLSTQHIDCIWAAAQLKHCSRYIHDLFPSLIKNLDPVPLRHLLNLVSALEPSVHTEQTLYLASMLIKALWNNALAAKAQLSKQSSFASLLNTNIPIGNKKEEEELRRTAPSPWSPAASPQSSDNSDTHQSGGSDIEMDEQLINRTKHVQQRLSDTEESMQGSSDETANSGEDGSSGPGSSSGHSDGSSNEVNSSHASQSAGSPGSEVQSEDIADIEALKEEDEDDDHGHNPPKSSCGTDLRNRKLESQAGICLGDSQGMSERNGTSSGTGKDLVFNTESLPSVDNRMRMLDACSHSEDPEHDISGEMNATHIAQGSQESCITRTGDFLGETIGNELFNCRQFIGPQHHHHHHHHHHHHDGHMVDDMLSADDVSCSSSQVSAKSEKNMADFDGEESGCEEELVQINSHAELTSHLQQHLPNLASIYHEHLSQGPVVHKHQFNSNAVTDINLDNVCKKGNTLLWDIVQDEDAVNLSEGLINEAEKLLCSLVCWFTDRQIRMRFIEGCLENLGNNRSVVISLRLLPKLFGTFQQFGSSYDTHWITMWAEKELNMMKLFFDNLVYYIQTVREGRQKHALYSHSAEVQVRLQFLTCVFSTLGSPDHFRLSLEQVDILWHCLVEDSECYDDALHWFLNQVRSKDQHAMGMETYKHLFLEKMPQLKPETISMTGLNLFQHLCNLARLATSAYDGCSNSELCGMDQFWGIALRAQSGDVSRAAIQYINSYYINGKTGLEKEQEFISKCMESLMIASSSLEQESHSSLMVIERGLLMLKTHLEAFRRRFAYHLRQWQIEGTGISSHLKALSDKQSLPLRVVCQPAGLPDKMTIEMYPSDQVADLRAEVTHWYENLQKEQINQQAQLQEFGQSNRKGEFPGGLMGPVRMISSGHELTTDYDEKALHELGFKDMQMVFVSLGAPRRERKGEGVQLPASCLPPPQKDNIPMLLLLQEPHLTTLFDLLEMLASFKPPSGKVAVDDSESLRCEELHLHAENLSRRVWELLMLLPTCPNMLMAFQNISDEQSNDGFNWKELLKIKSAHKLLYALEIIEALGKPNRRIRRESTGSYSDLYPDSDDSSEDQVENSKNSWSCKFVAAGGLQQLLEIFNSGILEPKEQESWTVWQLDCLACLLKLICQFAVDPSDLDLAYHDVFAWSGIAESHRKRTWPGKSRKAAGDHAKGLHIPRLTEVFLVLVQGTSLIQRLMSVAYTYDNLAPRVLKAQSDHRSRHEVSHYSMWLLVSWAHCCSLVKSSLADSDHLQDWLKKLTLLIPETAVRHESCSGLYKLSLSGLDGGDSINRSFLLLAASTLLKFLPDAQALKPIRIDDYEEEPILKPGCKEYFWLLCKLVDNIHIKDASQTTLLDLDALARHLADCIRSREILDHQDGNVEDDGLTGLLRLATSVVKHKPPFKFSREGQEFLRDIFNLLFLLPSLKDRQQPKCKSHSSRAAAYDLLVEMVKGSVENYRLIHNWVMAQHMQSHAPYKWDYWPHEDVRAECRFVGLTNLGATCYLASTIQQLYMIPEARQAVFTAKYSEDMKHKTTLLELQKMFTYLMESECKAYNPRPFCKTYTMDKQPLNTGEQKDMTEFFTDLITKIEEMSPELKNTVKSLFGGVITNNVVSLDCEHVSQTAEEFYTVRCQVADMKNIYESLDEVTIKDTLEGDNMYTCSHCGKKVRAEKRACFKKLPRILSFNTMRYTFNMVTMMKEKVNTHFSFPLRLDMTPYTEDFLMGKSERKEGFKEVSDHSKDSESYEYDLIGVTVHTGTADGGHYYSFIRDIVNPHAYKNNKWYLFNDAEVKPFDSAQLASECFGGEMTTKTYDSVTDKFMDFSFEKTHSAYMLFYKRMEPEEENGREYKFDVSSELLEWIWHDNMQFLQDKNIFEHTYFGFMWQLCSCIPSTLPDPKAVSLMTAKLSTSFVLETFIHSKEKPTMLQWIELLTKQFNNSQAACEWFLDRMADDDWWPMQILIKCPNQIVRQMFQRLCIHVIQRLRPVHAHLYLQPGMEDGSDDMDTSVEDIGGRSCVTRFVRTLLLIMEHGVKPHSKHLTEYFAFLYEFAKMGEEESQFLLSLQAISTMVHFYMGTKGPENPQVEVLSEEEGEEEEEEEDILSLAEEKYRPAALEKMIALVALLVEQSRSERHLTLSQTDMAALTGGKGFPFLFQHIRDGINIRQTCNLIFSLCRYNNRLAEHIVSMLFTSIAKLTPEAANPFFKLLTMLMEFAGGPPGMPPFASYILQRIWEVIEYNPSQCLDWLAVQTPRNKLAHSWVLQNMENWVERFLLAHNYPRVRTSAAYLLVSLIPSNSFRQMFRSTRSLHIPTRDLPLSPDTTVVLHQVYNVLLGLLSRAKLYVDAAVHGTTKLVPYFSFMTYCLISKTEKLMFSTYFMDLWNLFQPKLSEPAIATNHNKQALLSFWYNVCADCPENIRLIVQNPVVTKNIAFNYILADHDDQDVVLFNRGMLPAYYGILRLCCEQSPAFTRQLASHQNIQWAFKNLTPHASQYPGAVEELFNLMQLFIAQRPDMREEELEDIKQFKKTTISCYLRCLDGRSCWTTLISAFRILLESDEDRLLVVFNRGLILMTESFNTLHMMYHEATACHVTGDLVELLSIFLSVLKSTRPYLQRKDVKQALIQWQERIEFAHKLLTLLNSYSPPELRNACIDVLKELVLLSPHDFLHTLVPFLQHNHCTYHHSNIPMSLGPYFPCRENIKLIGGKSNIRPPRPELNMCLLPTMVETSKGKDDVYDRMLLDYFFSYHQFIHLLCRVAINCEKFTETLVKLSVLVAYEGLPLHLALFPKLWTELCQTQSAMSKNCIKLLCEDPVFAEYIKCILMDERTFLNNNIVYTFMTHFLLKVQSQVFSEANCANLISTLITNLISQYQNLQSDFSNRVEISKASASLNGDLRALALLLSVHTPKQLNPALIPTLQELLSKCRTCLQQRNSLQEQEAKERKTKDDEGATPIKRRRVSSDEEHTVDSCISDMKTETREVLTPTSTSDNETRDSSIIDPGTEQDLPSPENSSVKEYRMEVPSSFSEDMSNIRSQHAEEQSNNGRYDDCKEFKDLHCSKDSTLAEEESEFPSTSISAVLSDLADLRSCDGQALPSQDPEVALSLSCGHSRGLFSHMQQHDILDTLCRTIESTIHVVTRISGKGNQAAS

Cc1ccc(CC(CO)CNC(=O)CCl)cc1 (stereo not given)
inactive: USP34 -0.117 | USP36 -0.19 | USP38 -0.239 | USP39 -0.321 | USP4 -0.14
